In the library only some 0.91% were active in any assay of this set; here they are far more common.
WRN helicase inh-1 – qHTS for Inhibitors of WRN Helicase | Bifunctional 3'-5' exonuclease/ATP-dependent helicase WRN (Homo sapiens), Q14191 | Potency, µM (top dose mostly 114 µM), without a hit: at the top dose activity change, negative = inhibition, usual class: inhibitors | hit rate 0.46% among 360,000 | WRN helicase unwinding, fluorescent forked duplex, kinetic; further: on the % scale 0 is the no-effect control and ±100 the full control effect; nearly all actives have a fitted effect of over 55% in size
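Screening of the MLSMR collection measured strand separation of a quenched forked DNA duplex (100 nM) by 20 nM WRN with 2 mM ATP, all final. Compounds were preincubated with enzyme 15 min at room temperature.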
TRb SRC2 PPI – qHTS for Inhibitors of the Interaction of Thyroid Hormone Receptor and Steroid Receptor Coregulator 2; Thyroid hormone receptor beta (Homo sapiens), P10828; TRbeta-SRC2 peptide binding, fluorescence polarization; receptor liganded with 1 µM T3; Potency, µM (series often up to 106 µM), for inactives: at the top dose activity change, negative = inhibition, most hits filed as inhibitors; hit rate 0.065% among 280,000; AID 1469, 2008;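 further: plate controls were bound peptide for no effect and peptide without receptor for full effect; nearly all actives have a fitted effect of over 50% in size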
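Compounds were added to 0.6 uM TRb ligand-binding domain and 20 nM Texas Red-labeled SRC2 peptide in Tris buffer containing 1 uM T3, incubated 5 hr at ambient temperature, then read by fluorescence polarization.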
APEX1 inh – qHTS Assay for Inhibitors of the Human Apurinic/apyrimidinic Endonuclease 1 (APE1). DNA repair nuclease/redox regulator APEX1 (Homo sapiens), P27695. recombinant APE1, TAMRA/BHQ-2 abasic DNA cleavage fluorescence. Potency, µM (titrated, usually from 65.8 µM), inactives show top-dose activity change, negative = inhibition, usual class: inhibitors. hit rate 0.35% among 350,000. AID 2517, 2012;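 further: plate controls were vehicle for no effect and reference inhibitor for full effect; nearly all actives have a fitted effect of over 55% in size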
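Kinetic fluorescence read (525 ex/598 em nm, three reads 60 s apart) of AP-site incision; signal = third minus first read. Enzyme 0.75 nM, dual-labelled THF duplex 50 nM, compound preincubation 15 min RT.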
TR SRC2 fluor cs – Total Fluorescence Counterscreen for Inhibitors of the Interaction of Thyroid Hormone Receptor and Steroid Receptor Coregulator 2; TRb/SRC2 Texas Red total fluorescence interference; Potency, µM (series often up to 106 µM), without a hit: at the top dose fluorescence change, negative = quenching; hit rate 0.29% among 280,000; active means well fitted curve in either direction with a large enough effect; inconclusive means small, poorly fitted or top-dose-only effect; further: on the % scale 0 is the no-effect control and ±100 the full control effect
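Flags fluorescent or light-absorbing compounds by total fluorescence, S + 2P, at 555 nm excitation and 632 nm emission. Mixture: 20 nM Texas Red SRC2 peptide, 0.6 uM human TRb LBD, 1 uM T3, 5% DMSO; compound exposure 5 h at ambient temperature.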
BLM helicase inh-1 – qHTS Assay for Inhibitors of Bloom's syndrome helicase (BLM); AID 2528, 2010; recombinant BLM DNA unwinding, fluorescence dequenching; RecQ-like DNA helicase BLM (Homo sapiens), P54132; Potency, µM (series often up to 56.1 µM), without a hit: at the top dose activity change, negative = inhibition, actives largely listed as inhibitors; hit rate 0.2% among 350,000;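 further: plate controls were vehicle for no effect and no enzyme for full effect; nearly all actives have a fitted effect of over 35% in size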
Target sequence (P54132 whole entry, looked up): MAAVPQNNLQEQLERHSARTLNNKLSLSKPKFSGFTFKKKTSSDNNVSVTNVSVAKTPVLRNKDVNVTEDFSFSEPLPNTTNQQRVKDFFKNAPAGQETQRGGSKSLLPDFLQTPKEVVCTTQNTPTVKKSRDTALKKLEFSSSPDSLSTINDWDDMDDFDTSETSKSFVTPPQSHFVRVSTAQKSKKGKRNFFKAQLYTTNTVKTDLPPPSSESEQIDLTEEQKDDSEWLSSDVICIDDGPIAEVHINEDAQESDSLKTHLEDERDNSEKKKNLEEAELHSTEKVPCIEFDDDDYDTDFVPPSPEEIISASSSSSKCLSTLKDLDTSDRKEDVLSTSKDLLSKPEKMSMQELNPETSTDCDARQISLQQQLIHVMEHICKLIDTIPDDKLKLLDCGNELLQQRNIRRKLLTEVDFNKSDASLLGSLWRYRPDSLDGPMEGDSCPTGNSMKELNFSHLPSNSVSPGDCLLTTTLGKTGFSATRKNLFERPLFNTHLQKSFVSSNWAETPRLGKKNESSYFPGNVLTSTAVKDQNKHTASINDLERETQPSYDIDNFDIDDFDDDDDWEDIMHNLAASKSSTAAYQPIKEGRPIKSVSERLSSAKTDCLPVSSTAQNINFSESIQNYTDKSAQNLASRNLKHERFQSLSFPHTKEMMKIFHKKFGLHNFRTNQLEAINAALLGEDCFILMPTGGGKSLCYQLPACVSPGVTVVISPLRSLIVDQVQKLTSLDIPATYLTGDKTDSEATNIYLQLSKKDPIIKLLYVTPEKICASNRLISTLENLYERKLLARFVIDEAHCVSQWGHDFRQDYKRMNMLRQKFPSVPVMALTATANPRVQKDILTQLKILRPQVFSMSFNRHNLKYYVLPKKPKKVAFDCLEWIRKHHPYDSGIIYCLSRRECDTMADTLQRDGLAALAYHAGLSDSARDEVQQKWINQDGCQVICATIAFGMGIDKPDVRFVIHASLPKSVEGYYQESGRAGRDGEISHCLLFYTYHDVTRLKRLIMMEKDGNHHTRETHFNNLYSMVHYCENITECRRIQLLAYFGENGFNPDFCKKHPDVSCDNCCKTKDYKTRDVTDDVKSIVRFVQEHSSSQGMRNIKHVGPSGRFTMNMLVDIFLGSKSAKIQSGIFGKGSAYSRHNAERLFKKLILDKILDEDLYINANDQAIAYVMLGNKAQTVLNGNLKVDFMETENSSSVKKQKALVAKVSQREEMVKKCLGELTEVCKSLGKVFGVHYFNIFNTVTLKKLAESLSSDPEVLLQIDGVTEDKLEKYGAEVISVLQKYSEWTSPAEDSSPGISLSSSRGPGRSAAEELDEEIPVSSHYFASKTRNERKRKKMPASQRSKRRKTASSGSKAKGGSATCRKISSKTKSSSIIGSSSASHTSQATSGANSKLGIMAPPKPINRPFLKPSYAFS
RECQ1 helicase – qHTS Assay for Inhibitors of RecQ-Like Dna Helicase 1 (RECQ1) | hit rate 0.54% among 240,000 | AID 2549, 2010 | RECQ1 DNA unwinding, red fluorescence kinetic read | Potency, µM (titrated, usually from 57.3 µM), inactives show at the top dose activity, negative = inhibition, actives largely listed as inhibitors | ATP-dependent DNA helicase Q1 (Homo sapiens), P46063;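 further: plate controls were vehicle for no effect and no enzyme for full effect; nearly all actives have a fitted effect of over 30% in size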
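RECQ1T1 50 nM; forked duplex (20 bp + 30-nt ss tails) 200 nM, ATP 2 mM final; pH 8.0, 2 mM MgCl2, 2.5 ug/ml poly(dI-dC); 15 min compound preincubation; discontinuous kinetic read over 2 h at RT.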
WRN helicase inh-2 – qHTS for Inhibitors of WRN Helicase: Confirmatory Assay for Cherry-picked Compounds | shares compounds with WRN helicase inh-1 | WRN helicase DNA unwinding, fluorescence kinetic | Potency, µM (titrated, usually from 57.1 µM), for inactives: at the highest dose activity, negative = inhibition, hits mostly inhibitors | hit rate 63% among 610; further: nearly all actives have a fitted effect of over 65% in size
TO displacement – qHTS for Inhibitors of WRN Helicase: Thiazole Orange DNA Binding Counterscreen; shares compounds with WRN helicase inh-1; thiazole orange DNA binding displacement, fluorescence; Potency, µM (top dose mostly 57.1 µM), without a hit: at the top dose activity change, negative = inhibition, usual class: inhibitors; hit rate 10% among 610;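 further: drop in dye fluorescence marks compound binding to DNA; on the % scale 0 is the no-effect control and ±100 the full control effect; nearly all actives have a fitted effect of over 60% in size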
BLM helicase inh-2 – qHTS for Inhibitors of WRN Helicase: BLM Helicase Counterscreen for WRN Inhibitors; shares compounds with WRN helicase inh-1; Recombinant BLM helicase DNA unwinding, red fluorescence; Potency, µM (doses to about 57.1 µM), without a hit: at the highest dose activity change, negative = inhibition, hits mostly inhibitors; hit rate 60% among 610; AID 720503, 2013; further: nearly all actives have a fitted effect of over 60% in size
Numbers without * were called inactive; i = inactive; ? = inconclusive; · = no result shown; ! = a repeat was not active; [ ] = remark or other dose. Unless noted, the call rests on the fitted dose curve; in most records, active means well fitted curve in the direction sought with a large enough effect; inconclusive means small, poorly fitted or top-dose-only effect, or another doubt; inactive means no such curve, though single readings can be large; an effect the other way counts as inactive or inconclusive. Potency means the concentration at half of the fitted maximal effect.

SMILES	WRN helicase inh-1	TRb SRC2 PPI	APEX1 inh	TR SRC2 fluor cs	BLM helicase inh-1	RECQ1 helicase	WRN helicase inh-2	TO displacement	BLM helicase inh-2
CC1(C)CCC(Cc2ccc(Cl)cc2)C1(O)Cn1cncn1 (stereo not given)	·	4%[201 µM]	·	2%[201 µM]	·	·	·	·	·
O=C1NC(=S)N(c2ccccc2)C(=O)/C1=C/c1ccco1	0.95µM*	·	17µM*	·	22µM*	·	0.96µM*	11µM*	0.19µM*
COC1C(C)OC(OC2CC(C)(O)Cc3cc4c(c(O)c32)C(=O)c2c(O)cc3c(c2C4=O)OC2OC3(C)C(O)C(N(C)C)C2O)C(OC)C1(C)OC (stereo not given)	16µM*	·	·	·	·	·	2.2µM*	446%	?
COc1ccc(N2C(=O)/C(=C/c3ccc(N(C)C)o3)C(=O)NC2=S)cc1	-5%	·	1%	·	-2%	·	·	·	·
O=C1NC(=O)C(=Cc2ccccc2OCCOc2ccc([N+](=O)[O-])cc2)C(=O)N1	35µM*	8%	13%	-1%	-10%	-9%	?	-16%	?
Cn1cccc1/C=C1\C(=O)NC(=O)N(Cc2ccccc2Cl)C1=O	40µM*	-3%	-9%	0%	?	?	?	-15%	17µM*
O=C(O)c1nc(Cl)ccc1Cl	·	-3%[201 µM]	·	-3%[201 µM]	·	·	·	·	·
CCNc1nc(NC(C)C)nc(SC)n1	·	-5%[201 µM]	·	-4%[201 µM]	·	·	·	·	·
COc1ccc(CCN)cc1O	5%	5%	11%	0%	·	-2%	·	·	·
CCOP(=O)(NC(C)C)Oc1ccc(S(C)(=O)=O)c(C)c1 (stereo not given)	·	-1%[201 µM]	·	-3%[201 µM]	·	·	·	·	·
COc1ccc(N2C(=O)NC(=O)/C(=C/c3ccc([N+](=O)[O-])s3)C2=O)cc1	50µM*	25%	?	1%	-3%	?	19µM*	?	22µM*
CCOP(=O)(OCC)Oc1ccc2c(C)c(Cl)c(=O)oc2c1	·	-3%[201 µM]	·	-4%[201 µM]	·	·	·	·	·
CC(C)N1C(=O)/C(=C/C=C/c2ccco2)C(=O)N(Cc2ccco2)C1=O	35µM*	19%	?	-7%	?	10µM*	17µM*	-2%	8.6µM*
CCN1C(=O)C(=C/C=C/c2ccco2)C(=O)N(CC)C1=S	28µM*	?	?	28µM*[fluorescent]	11%	-22%	22µM*	98%	19µM*
CN(C)[C@@H]1C(=O)C(C(N)=O)=C(O)[C@@]2(O)C(=O)C3=C(O)c4c(O)cccc4[C@@](C)(O)[C@H]3[C@H](O)[C@@H]12	20µM*	?	7.9µM*!	16µM*![quencher]	-17%	11µM*!	17µM*	?	14µM*
COc1ccc(N2C(=O)NC(=O)/C(=C\c3ccc([N+](=O)[O-])s3)C2=O)cc1	25µM*	?	?	?	-18%	?	22µM*	-17%	-22%
Cc1ccc(C2N3CCCN23)cc1 (stereo not given)	5%	-6%	1%	-2%	-2%	i	·	·	·
O=C1NC(=O)N(CCC2=CCCCC2)C(=O)/C1=C\c1cccs1	?	0%	-6%	1%	-15%	16%	·	·	·
CCOP(=S)(OCC)SCn1nnc2ccccc2c1=O	·	-2%[201 µM]	·	-1%[201 µM]	·	·	·	·	·
O=C1NC(=O)N(Cc2ccc(F)cc2)C(=O)/C1=C\c1ccc([N+](=O)[O-])s1	40µM*	14%	?	3%	-18%	32µM*	15µM*	27µM*	19µM*
COc1cc(Cl)c(OC)cc1Cl	·	0%[201 µM]	·	-1%[201 µM]	·	·	·	·	·
Cc1cc(/C=C2\C(=O)NC(=O)N(c3ccc(Br)cc3)C2=O)c(C)n1-c1cc(C(=O)O)cc(C(=O)O)c1	22µM*	·	-32%	·	6%	·	24µM*	0%	-17%
